The source made the active and inactive calls. The calls were made as follows: active = hit-call score of the fitted dose curve at least 0.9, where 1 is the maximum; inactive = score below 0.9.
Assays:
[1] = APR_HepG2_CellLoss_72hr: Apredica 72-hour HepG2 Assay for Cell Loss (AID 2282915); conditions: high-content imaging
Summary of the method: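 HepG2 cells were exposed for 72 hr to compounds at 0.39–200 uM (ten concentrations, duplicate) in 0.5% v/v final DMSO. Nuclei were stained with Hoechst 33342 after 3.7% formaldehyde fixation, imaged at 20x, and counted; fits bidirectional versus DMSO.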

[2] = APR_HepG2_P-H2AX_72hr: Apredica 72-hour HepG2 Assay for H2AX Phosphorylation (AID 2282916); conditions: imaging, actives raise or lower the signal;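 also: phospho-histone H2A.x immunostain intensity per cell marking DNA damage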
Summary of the method: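 HepG2 human liver cells were exposed for 72 hr to compounds at 0.39–200 uM (10 concentrations, duplicate per plate) in 0.5% v/v DMSO. Fixed, permeabilized cells were immunolabeled for phospho-histone H2A.x with Hoechst 33342 and imaged by HCS fluorescence; bidirectional fit versus DMSO.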

[3] = APR_HepG2_MitoMembPot_72hr: Apredica 72-hour HepG2 Assay for Mitochondrial Membrane Potential (AID 2282917); conditions: imaging, actives raise or lower the signal
Summary of the method: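 HepG2 cells exposed 72 h to compounds at 0.39–200 uM (0.5% v/v DMSO, duplicates); MitoTracker Red CMXRos 250 nM loaded 30 min before 3.7% formaldehyde fixation, imaged by HCS fluorescence. Bidirectional fit versus DMSO.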

[4] = APR_HepG2_MitoticArrest_72hr: Apredica 72-hour HepG2 Assay for Mitotic Arrest (AID 2282918); conditions: high-content imaging, actives raise or lower the signal
Summary of the method: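 High-content imaging of fixed human HepG2 cells after 72 h compound exposure (0.39–200 uM, duplicates, 0.5% DMSO); mitotic arrest scored from phospho-histone H3 and nuclear Hoechst staining relative to DMSO.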

[5] = APR_HepG2_MicrotubuleCSK_72hr: Apredica 72-hour HepG2 Assay for Microtubule CSK Stabilty (AID 2282919); conditions: HepG2 microtubule cytoskeleton, high-content imaging, actives raise or lower the signal
Summary of the method: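 HepG2 human liver cells were dosed for 72 h at ten concentrations from 0.39 to 200 uM in duplicate (0.5% v/v DMSO final). Fixed, permeabilized cells were immunostained for alpha-tubulin (Cy5) with a Hoechst counterstain and imaged at 20x.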

[6] = APR_HepG2_P-H2AX_24hr: Apredica 24-hour HepG2 Assay for H2AX Phosphorylation (AID 2282920); conditions: high-content imaging, actives raise or lower the signal
Summary of the method: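 High-content imaging of phospho-histone H2A.x immunofluorescence, nuclei counterstained with Hoechst 33342, in fixed HepG2 cells. Compounds ran 0.39–200 uM in duplicate for 24 h, final DMSO 0.5%. Signal change fitted both directions against DMSO.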

[7] = APR_HepG2_StressKinase_72hr: Apredica 72-hour HepG2 Assay for Stress Kinase (AID 2282921); conditions: HepG2 stress kinase (phospho-c-Jun) imaging, actives raise or lower the signal
Summary of the method: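 Cells were exposed for 72 h to ten concentrations (0.39–200 uM, duplicate) at 0.5% v/v DMSO final, then fixed with 3.7% formaldehyde, permeabilized and immunostained for phospho-c-Jun (Cy3 secondary) with Hoechst nuclear counterstain.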

[8] = APR_HepG2_StressKinase_24hr: Apredica 24-hour HepG2 Assay for Stress Kinase (AID 2282922); conditions: HepG2 stress kinase (phospho-c-Jun) imaging, actives raise or lower the signal
Summary of the method: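 HepG2 cells exposed 24 hr to compound at 0.39–200 uM (10 concentrations, duplicate), 0.5% v/v DMSO final. Fixed in 3.7% formaldehyde, permeabilized with Triton X-100, immunolabeled for phospho-c-Jun with Hoechst 33342; HCS fluorescence imaging, bidirectional fit versus DMSO.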

[9] = APR_HepG2_p53Act_72hr: Apredica 72-hour HepG2 Assay for p53 Activation (AID 2282923); conditions: high-content imaging, actives raise or lower the signal;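 also: average cellular p53 protein immunofluorescence intensity in HepG2 cells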
Summary of the method: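 Cells were dosed for 72 hr with compounds at 0.39–200 uM in duplicate (final DMSO 0.5% v/v), then fixed in 3.7% formaldehyde, permeabilized with Triton X-100 and immunostained for p53 (Cy5) with Hoechst 33342 nuclear counterstain.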

[10] = APR_HepG2_MitoMass_72hr: Apredica 72-hour HepG2 Assay for Mitochondrial Mass (AID 2282924); conditions: high-content imaging, actives raise or lower the signal;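 also: MitoTracker Red CMXRos stain intensity per cell imaged as mitochondrial mass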
Summary of the method: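 HepG2 cells were exposed for 72 hr to compounds at 0.39–200 uM (ten concentrations, duplicate, 0.5% v/v DMSO final). Live cells were stained with 250 nM MitoTracker Red CMXRos for 30 min, then fixed in 3.7% formaldehyde and imaged by HCS fluorescence.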

[11] = APR_HepG2_NuclearSize_72hr: Apredica 72-hour HepG2 Assay for Nuclear Size (AID 2282925); conditions: high-content imaging, actives raise or lower the signal
Summary of the method: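 HepG2 cells were exposed to compounds at ten concentrations from 0.39 to 200 uM (duplicate, 0.5% DMSO final) for 72 hr. After fixation in 3.7% formaldehyde, nuclei were stained with Hoechst 33342 (2 ug/mL) and imaged at 20x.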

[12] = ATG_CRE_CIS: Attagene CIS-FACTORIAL HepG2 Assay for human cAMP Responsive Element (CRE) binding protein 3 (AID 2282926); conditions: HepG2 CRE cis-reporter, Attagene multiplexed mRNA; actives raise or lower the signal
Summary of the method: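 Multiplexed transcription-unit reporters transfected into HepG2; 24 h dosing; RT-PCR/capillary electrophoresis fluorescence read-out; bidirectional fit vs DMSO.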

[13] = target: CCAAT/enhancer-binding protein beta (Homo sapiens) (UniProt P17676); experiment: ATG_C_EBP_CIS: Attagene CIS-FACTORIAL HepG2 Assay for human CCAAT/Enhancer Binding Protein (C/EBP) beta (AID 2282927); conditions: HepG2 Attagene cis-factorial transcription factor reporter; actives raise or lower the signal
Sequence of CCAAT/enhancer-binding protein beta (Homo sapiens) (P17676 whole entry, looked up): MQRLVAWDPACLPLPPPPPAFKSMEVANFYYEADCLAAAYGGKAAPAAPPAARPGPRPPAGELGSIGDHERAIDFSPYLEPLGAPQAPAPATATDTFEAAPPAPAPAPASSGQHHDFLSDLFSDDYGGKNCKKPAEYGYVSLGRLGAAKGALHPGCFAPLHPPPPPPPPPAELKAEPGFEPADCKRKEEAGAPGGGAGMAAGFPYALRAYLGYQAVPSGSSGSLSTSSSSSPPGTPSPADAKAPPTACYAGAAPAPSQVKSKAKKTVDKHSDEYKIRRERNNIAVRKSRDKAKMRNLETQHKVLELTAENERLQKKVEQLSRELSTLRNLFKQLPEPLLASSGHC
Summary of the method: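 RT-PCR/capillary electrophoresis fluorescence of reporter mRNA, 24 h post-dose, in HepG2 cells carrying transfected cis-promoter reporter units. Bidirectional curve fitting against DMSO baseline captures gain or loss of signal.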

[14] = ATG_CMV_CIS: Attagene CIS-FACTORIAL HepG2 Assay for human CMV (Internal Marker) (AID 2282928); conditions: HepG2 CMV promoter reporter, transcription factor profiling; actives raise or lower the signal;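 also: endpoint acts as a background internal control marker rather than a target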
Summary of the method: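 HepG2 cells transiently transfected with multiple cis-regulated reporter units; 24 h compound exposure. Reporter mRNA quantified by RT-PCR, 6-FAM primer-extension labeling, HpaI digestion and capillary electrophoresis; bidirectional fitting against DMSO baseline.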

[15] = ATG_DR4_LXR_CIS: Attagene CIS-FACTORIAL HepG2 Assay for human Liver X Receptor (LXR), DR4 submotif (AID 2282929); conditions: HepG2 Attagene DR4 cis-reporter, mRNA transcription; actives raise or lower the signal
Summary of the method: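 HepG2 cells were transiently transfected with multiple cis-regulated reporter units and dosed for 24 hours. The DR4 reporter mRNA was quantified by RT-PCR, 6-FAM labelling and capillary electrophoresis. Bidirectional fits used DMSO as baseline.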

[16] = target: Aryl hydrocarbon receptor (Homo sapiens) (UniProt P35869); experiment: ATG_Ahr_CIS: Attagene CIS-FACTORIAL HepG2 Assay for human Aryl Hydrocarbon Receptor (Ahr) (AID 2282930); conditions: HepG2 AhR cis-factorial reporter transcription; actives raise or lower the signal
Sequence of Aryl hydrocarbon receptor (Homo sapiens) (P35869 whole entry, looked up): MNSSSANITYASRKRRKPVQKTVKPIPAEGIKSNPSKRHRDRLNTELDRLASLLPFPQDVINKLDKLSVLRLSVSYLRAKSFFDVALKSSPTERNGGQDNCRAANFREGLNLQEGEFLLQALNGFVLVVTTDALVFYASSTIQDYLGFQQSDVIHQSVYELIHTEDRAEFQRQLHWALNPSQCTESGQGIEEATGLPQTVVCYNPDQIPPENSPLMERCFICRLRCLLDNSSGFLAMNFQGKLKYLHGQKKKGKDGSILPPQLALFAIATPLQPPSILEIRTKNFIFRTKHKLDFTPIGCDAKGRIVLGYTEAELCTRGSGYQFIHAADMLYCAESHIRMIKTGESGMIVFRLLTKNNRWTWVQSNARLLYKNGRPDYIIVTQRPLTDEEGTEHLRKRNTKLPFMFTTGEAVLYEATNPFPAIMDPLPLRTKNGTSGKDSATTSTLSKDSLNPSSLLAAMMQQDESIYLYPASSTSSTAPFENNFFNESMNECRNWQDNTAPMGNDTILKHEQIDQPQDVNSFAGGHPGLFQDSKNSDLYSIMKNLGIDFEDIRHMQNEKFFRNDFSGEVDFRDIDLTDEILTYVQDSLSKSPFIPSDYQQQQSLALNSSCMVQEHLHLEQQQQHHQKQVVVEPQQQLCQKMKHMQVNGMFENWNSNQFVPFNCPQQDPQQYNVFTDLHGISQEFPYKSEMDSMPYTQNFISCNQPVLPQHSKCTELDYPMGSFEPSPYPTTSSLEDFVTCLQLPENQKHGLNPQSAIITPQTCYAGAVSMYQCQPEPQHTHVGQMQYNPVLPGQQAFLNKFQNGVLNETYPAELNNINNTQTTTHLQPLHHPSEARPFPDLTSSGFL
Summary of the method: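 HepG2 cells transiently transfected with cis-element-driven multiplexed reporter transcription units; endogenous transcription factor activity measured as reporter mRNA 24 h after dosing. RT-PCR, 6-FAM labelling, HpaI digestion, capillary electrophoresis; bidirectional fitting versus DMSO baseline.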

[17] = ATG_AP_1_CIS: Attagene CIS-FACTORIAL HepG2 Assay for human Activator Protein 1 (AP-1) (AID 2282931); conditions: HepG2 Attagene cis-factorial AP-1 reporter mRNA; actives raise or lower the signal
Summary of the method: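 HepG2 cells transiently transfected with cis-element-driven reporter transcription units, dosed for 24 hours. Reporter mRNA measured by RT-PCR, 6-FAM labelling, HpaI digestion and capillary electrophoresis. Bidirectional fitting against DMSO baseline.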

[18] = ATG_AP_2_CIS: Attagene CIS-FACTORIAL HepG2 Assay for human Activator Protein 2 (AP-2) (AID 2282932); conditions: HepG2 AP-2 cis-reporter, Attagene transcription factor profiling; actives raise or lower the signal
Summary of the method: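 HepG2 cells were transiently transfected with multiple cis-promoter reporter transcription units and dosed for 24 h. Reporter mRNA was measured by RT-PCR with capillary electrophoresis fluorescence; bidirectional fits relative to DMSO baseline.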

[19] = ATG_BRE_CIS: Attagene CIS-FACTORIAL HepG2 Assay for human Bone Morphogenetic Protein (BMP) Response Element (BRE) (AID 2282933); conditions: HepG2 BMP response element reporter, Attagene transcription factor profiling; actives raise or lower the signal
Summary of the method: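 Endogenous transcription factor activity at a BMP response element was monitored in transfected HepG2 cells 24 h after dosing. Fluorescent RT-PCR products were resolved by capillary electrophoresis, and activity was fitted in both directions versus DMSO.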

[20] = target: Retinoic acid receptor alpha (Homo sapiens) (UniProt P10276); experiment: ATG_DR5_RAR_CIS: Attagene CIS-FACTORIAL HepG2 Assay for human Retinoic Acid Receptor Alpha (RARE), DR5 submotif (AID 2282934); conditions: HepG2 Attagene cis-factorial RARE DR5 reporter, mRNA; actives raise or lower the signal;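 as to AC50: reporter responds to endogenous RAR alpha beta and gamma in HepG2 not RARA alone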
Sequence of Retinoic acid receptor alpha (Homo sapiens) (P10276 whole entry, looked up): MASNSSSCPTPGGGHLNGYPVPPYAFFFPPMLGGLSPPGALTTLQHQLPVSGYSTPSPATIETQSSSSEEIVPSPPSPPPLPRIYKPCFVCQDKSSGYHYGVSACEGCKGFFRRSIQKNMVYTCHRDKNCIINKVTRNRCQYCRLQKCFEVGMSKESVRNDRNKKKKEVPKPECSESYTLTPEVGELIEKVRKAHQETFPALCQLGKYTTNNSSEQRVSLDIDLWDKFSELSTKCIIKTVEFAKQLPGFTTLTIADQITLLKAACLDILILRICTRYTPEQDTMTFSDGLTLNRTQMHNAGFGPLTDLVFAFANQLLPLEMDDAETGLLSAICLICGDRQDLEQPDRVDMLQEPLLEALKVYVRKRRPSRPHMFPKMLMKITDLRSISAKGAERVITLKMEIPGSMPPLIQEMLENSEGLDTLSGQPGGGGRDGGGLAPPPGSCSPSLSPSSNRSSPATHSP
Summary of the method: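 HepG2 cells transiently transfected with multiplexed reporter units under cis (DR5 RARE) promoters, so endogenous transcription factor activity is measured. After 24 h compound exposure, reporter mRNA is quantified by RT-PCR with fluorescent labelling and capillary electrophoresis; bidirectional fitting versus DMSO.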

SMILES: CCc1nn(C)c(C(=O)NCc2ccc(C(C)(C)C)cc2)c1Cl
- AC50 [1]: 20.7 µM (active)
- outcome [2]: inactive
- outcome [3]: inactive
- outcome [4]: inactive
- AC50 [5]: 0.0488 µM (active)
- AC50 [6]: 100 µM (active)
- outcome [7]: inactive
- outcome [8]: inactive
- outcome [9]: inactive
- outcome [10]: inactive
- outcome [11]: inactive
- AC50 [12]: 0.378 µM (active)
- AC50 [13]: 1.19 µM (active)
- AC50 [14]: 0.171 µM (active)
- outcome [15]: inactive
- outcome [16]: inactive
- AC50 [17]: 0.117 µM (active)
- outcome [18]: inactive
- AC50 [19]: 0.578 µM (active)
- AC50 [20]: 0.425 µM (active)

SMILES: COP(=S)(OC)Oc1nc(Cl)c(Cl)cc1Cl
- AC50 [1]: 151 µM (active)
- outcome [2]: inactive
- outcome [3]: inactive
- outcome [4]: inactive
- outcome [5]: inactive
- outcome [6]: inactive
- outcome [7]: inactive
- outcome [8]: inactive
- outcome [9]: inactive
- outcome [10]: inactive
- outcome [11]: inactive
- outcome [12]: inactive
- outcome [13]: inactive
- outcome [14]: inactive
- AC50 [15]: 85.1 µM (active)
- outcome [16]: inactive
- outcome [17]: inactive
- outcome [18]: inactive
- outcome [19]: inactive
- outcome [20]: inactive

SMILES: Cc1ccc(-c2c(Cl)nc(C#N)n2S(=O)(=O)N(C)C)cc1
- AC50 [1]: 65.4 µM (active)
- AC50 [2]: 104 µM (active)
- outcome [3]: inactive
- outcome [4]: inactive
- AC50 [5]: 65.3 µM (active)
- outcome [6]: inactive
- outcome [7]: inactive
- outcome [8]: inactive
- outcome [9]: inactive
- outcome [10]: inactive
- outcome [11]: inactive
- AC50 [12]: 7.83 µM (active)
- AC50 [13]: 7.57 µM (active)
- outcome [14]: inactive
- outcome [15]: inactive
- outcome [16]: inactive
- AC50 [17]: 9.12 µM (active)
- outcome [18]: inactive
- AC50 [19]: 10.3 µM (active)
- AC50 [20]: 11.9 µM (active)

SMILES: COc1nc(NC(C)C)nc(NC(C)C)n1
- outcome [1]: inactive
- outcome [2]: inactive
- outcome [3]: inactive
- outcome [4]: inactive
- outcome [5]: inactive
- outcome [6]: inactive
- outcome [7]: inactive
- outcome [8]: inactive
- outcome [9]: inactive
- outcome [10]: inactive
- outcome [11]: inactive
- outcome [12]: inactive
- outcome [13]: inactive
- outcome [14]: inactive
- outcome [15]: inactive
- outcome [16]: inactive
- outcome [17]: inactive
- outcome [18]: inactive
- outcome [19]: inactive
- outcome [20]: inactive

SMILES: CCOc1cc(Oc2ccc(C(F)(F)F)cc2Cl)ccc1[N+](=O)[O-]
- AC50 [1]: 31.5 µM (active)
- outcome [2]: inactive
- outcome [3]: inactive
- AC50 [4]: 45 µM (active)
- AC50 [5]: 19.8 µM (active)
- outcome [6]: inactive
- outcome [7]: inactive
- outcome [8]: inactive
- outcome [9]: inactive
- outcome [10]: inactive
- outcome [11]: inactive
- outcome [12]: inactive
- AC50 [13]: 23.6 µM (active)
- AC50 [14]: 13.6 µM (active)
- AC50 [15]: 33.1 µM (active)
- outcome [16]: inactive
- AC50 [17]: 22 µM (active)
- outcome [18]: inactive
- AC50 [19]: 16.6 µM (active)
- outcome [20]: inactive
